Source: PubChem BioAssay AID652067 (The Scripps Research Institute Molecular Screening Center, 2013)
The campaign covered roughly 370,000 compounds. About 5,400 (1.5%) were called active. The sample holds actives, similar compounds and a random draw of the others, so the mix is not that of the screen.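 Rule for the calls: active = activation above the mean of all tested compounds plus 3 SD (cut at about 5.5% in these data); inactive = the rest.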

Each compound was assayed on DAF-12 nuclear receptor (Haemonchus contortus) (assay: H. contortus DAF-12 nuclear receptor activators, primary screen, cell-based, luminescence, HEK293, lit1-tk-luc reporter (AID 652067;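 note: 100% = response to 3 µM Δ7-dafachronic acid high control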)). Conditions: HEK293 hcDAF-12 lit1-tk-luc reporter, at 6.8 µM, hits give high values, 0% DMSO, 100% Δ7-dafachronic acid.
In the case of Cc1ccc(NC(=O)N2c3ccccc3SC2c2ccco2)c(C)c1 (stereo unspecified), the activation is reported as 0.47% (inactive).
With C(=N\Nc1ccc2ccccc2n1)/c1ccc2c(c1)OCO2 the activation was 7.26% (active).
For CCCCOCC1CN(CCCC)S(=O)(=O)c2c(Oc3ccc(F)cc3)cccc2O1 (stereo unspecified), the activation was -1.09% (inactive).
For CCN(CC)CCn1c2c(c(SCC(=O)Nc3nc4ccccc4s3)nc1=O)CCCC2, the activation was 1.05% (inactive).
COc1ccc(C2CC=C(C(=O)O)C(c3ccccc3F)N2S(=O)(=O)c2ccc(C)cc2)cc1OC (stereo unspecified) was tested, and the activation was -1.61% (inactive).
With COc1ccc(C2=NN(C(=O)c3ccccc3C(=O)O)C(c3ccccc3O)C2)cc1 (stereo unspecified) the activation was 12.9% (active).
CN(C)CC(=O)N[C@@H]1C[C@@H]2O[C@H](CO)CC[C@@H]2O[C@@H]1CCc1ccc(C#Cc2ccccc2)cc1 was tested, and the activation was -2.47% (inactive).
With O=c1c2c(nc3n1CCCCC3)sc1c(O)cccc12 the activation was 5.87% (active).
For CC(=O)C1C(c2ccc(Cl)cc2)c2c(n[nH]c2C)CC1(C)O (stereo unspecified), the activation was -0.09% (inactive).
In the case of C#CCOc1ccccc1/C=C1/C(=O)ON=C1C, the activation is reported as 6.39% (active).
For CSc1ccc(Oc2cccc3c2S(=O)(=O)N([C@H](C)c2ccccc2)C[C@@H](COCc2ccccc2)O3)cc1C, the activation was 0.01% (inactive).
With COc1ccc(OC)c(-n2cc3c(=O)n(C)c(=O)n(C)c3c2)c1 the activation was -1.87% (inactive).
For N#CC(=C1CCCC1)c1nc(-c2ccc(Cl)cc2)cs1, the activation was -0.23% (inactive).
With COc1cc(OC)cc(-c2nc3ccccc3c(=O)n2NC(=O)c2cccnc2Cl)c1 the activation was -1.71% (inactive).
With O=C1c2ccccc2C(c2nc3ccccc3[nH]2)N1c1ccccc1 (stereo unspecified) the activation was -0.51% (inactive).
For CNS(=O)(=O)c1ccc(NC(=O)Nc2ccc3c(c2)OCO3)cc1, the activation was 4.15% (inactive).
For Clc1ccc(Nc2ccc3ccccc3n2)cc1, the activation was 17.1% (active).
For COc1ccc(/C=N/Nc2ncnc3sc4c(c23)CCCC4)cc1O, the activation was 2.31% (inactive).
In the case of COCCNC(=O)c1ccccc1-c1nc(-c2ccccc2Cl)no1, the activation is reported as 2.6% (inactive).
For Cc1ccc(NNC(=O)C2CCC2)cc1C, the activation was 2.28% (inactive).
For COc1ccccc1C(=O)NCc1nnc(SC(C)C(=O)Nc2nccs2)n1C (stereo unspecified), the activation was 6.99% (active).
With CCOC(=O)[C@]12CCCC3=C1N(CCC3)C(=O)[C@@H](CC(=O)N1CCSCC1)C2 the activation was -2.29% (inactive).
In the case of CC(C)C(C#CC1CC1)N(Cc1ccc2c(c1)OCO2)C(N)=NC(=O)/C=C/c1cccc(C(F)(F)F)c1 (stereo unspecified), the activation is reported as 0.1% (inactive).
In the case of CN1CCOC1c1ccc(C2OCCN2C)cc1 (stereo unspecified), the activation is reported as -0.23% (inactive).
With COc1ccc(C(C)(O)c2nc(-c3cc(F)cc(F)c3)cs2)cc1 (stereo unspecified) the activation was -1.58% (inactive).
With O=C(COC(=O)/C=C/c1ccc(Cl)cc1)NC1CCS(=O)(=O)C1 (stereo unspecified) the activation was -0.16% (inactive).
